According to PubChem BioAssay AID743373 (National Center for Advancing Translational Sciences (NCATS), 2014):
Several values for one entry are separate records, joined by “and”; a condition that tells them apart may be missing. Equal entries are not always repeated. Records with an inconclusive call do not appear. Activity calls are given as the source filed them. Calls come from the whole dose curve; as a rule, active = well fitted inhibition curve with a large enough effect; inconclusive = small, poorly fitted or top-dose-only effect; inactive = flat fitted curve, though single readings scatter.

Molecular target: Galactokinase (Homo sapiens) (UniProt P51570)
Assay: qHTS for Inhibitors of Human Galactokinase (GALK): Confirmation Assay for SAR round 4
Settings: recombinant GALK, ADP-Glo luminescence, 1 h; series mostly up to 57.5 µM; activity, negative = inhibition: at the top concentration
Text: Inherited deficiency of galactose-1-phosphate uridyltransferase (GALT) can result in a potentially lethal disorder called Classic Galactosemia (OMIM 230400). Several lines of evidence indicate that an elevated level of galactose-1-phosphate (gal-1-p), the product of galactokinase (GALK), is a major, if not sole, pathogenic mechanism in patients with classic galactosemia. Therefore, finding inhibitors of GALK is a potential novel therapy for this inherent metabolic disease and is the long term goal of this project. Active compounds observed in the qHTS GALK assay (AID: 1868) were cherry picked and re-screened for validation. GALK (provided by Kent Lai) was assayed using ATP and D-(+)-Galactose (Sigma-Aldrich cat# G0750) as substrates. Promega ADP-Glo technology was used to detect the ADP product formed after the kinase reaction. Kinase reactions with and without GALK were used as negative and positive controls together with Protein Tyrosine Phosphatase CD45 inhibitor (EMD Bioscience cat# 540215) which is shown to inhibit GALK activity. Decrease in activity corresponds to inhibition of the enzyme, the desired outcome for this assay. NIH Molecular Libraries Probe Production Network [MLPCN] NIH Chemical Genomics Center [NCGC] Grant: R03 MH085689-01 PI Name: Kent Lai, University of Utah
Two uL/well of ATP-buffer solution (35 uM ATP, 20mM HEPES pH8.0, 5 mM MgCl2, 60 mM NaCl, 1 mM DTT, 0.01% BSA final concentration) was dispensed into 1536-well, assay plates (Greiner, solid white medium-binding plates) with Aurora Discovery BioRAPTR Flying Reagent Dispenser (FRD; Beckton-Dickenson). Compound and control solution (23 nL) was transferred to the assay plate using the Kalypsys 1536-pin tool apparatus. Half uL/well GALK-galactose solution (5 nM GALK, 100 uM galactose, 20 mM HEPES pH8.0, 5 mM MgCl2, 60 mM NaCl, 1 mM DTT, 0.01% BSA final concentration) was then added using the FRD yielding a total kinase reaction volume of 2.5 uL/ well. After 1 hour of room temperature incubation, 2.5 uL ADP-Glo reagent A was added and incubated for 15 min. Five micorliter of ADP-Glo reagent B was then added per well and incubated for additional 15 min at room temperature. Luminescence was detected with the ViewLux plate reader (Perkin Elmer, Waltham, MA) using a 1 sec exposure time and 2x binning.

Sequence of Galactokinase (Homo sapiens) (P51570 whole entry, looked up): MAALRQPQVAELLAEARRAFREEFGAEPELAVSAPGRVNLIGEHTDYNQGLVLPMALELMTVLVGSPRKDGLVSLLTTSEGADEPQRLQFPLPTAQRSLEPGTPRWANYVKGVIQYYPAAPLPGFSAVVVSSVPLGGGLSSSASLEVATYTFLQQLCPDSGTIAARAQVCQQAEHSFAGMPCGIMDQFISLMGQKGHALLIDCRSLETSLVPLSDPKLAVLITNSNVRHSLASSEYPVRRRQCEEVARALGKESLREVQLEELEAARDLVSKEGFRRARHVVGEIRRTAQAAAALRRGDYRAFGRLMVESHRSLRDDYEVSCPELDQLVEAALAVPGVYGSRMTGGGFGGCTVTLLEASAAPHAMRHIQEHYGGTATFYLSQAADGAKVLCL

activity, negative = inhibition, inactive:
CNC(=O)C1=C(C)NC(Nc2nc3ccccc3o2)=NC12CCCC2 -10.4%
CC1=C(C(=O)Nc2nc3ccccc3s2)C2(CCCC2)N=C(Nc2nc3ccccc3o2)N1 -18.2%
CC1=C(C(=O)NC2CCCC2)C(c2[nH]ncc2Cl)N=C(Nc2nc3ccccc3o2)N1 (stereo not given) -11.9%
CC1=C(C(=O)Nc2nc3ccccc3s2)C(c2nn(C)cc2Cl)N=C(Nc2nc3ccccc3o2)N1 (stereo not given) -5.67%
CC(C)CN1CC2=C(C1=O)C(c1ccccc1Cl)N=C(Nc1nc3ccccc3o1)N2 (stereo not given) -14.9%
CC1=C(C(=O)Nc2ccc(Cl)cc2)C(c2ccccc2Br)N=C(Nc2nc3ccccc3o2)N1 (stereo not given) -26.9%
O=C1C2=C(CN1c1ccccc1)NC(Nc1nc3ccccc3o1)=NC2c1ccccc1Cl (stereo not given) -7.05%
CC1=C(C(=O)Nc2noc3ccccc23)C(c2nn(C)cc2Cl)N=C(Nc2nc3ccccc3o2)N1 (stereo not given) -1.71%
O=C1C2=C(CN1Cc1ccccc1)NC(Nc1nc3ccccc3o1)=NC2c1ccccc1Cl (stereo not given) -0.242%
CC1=C(C(=O)Nc2nc3ccccc3s2)C(c2[nH]ncc2Cl)N=C(Nc2nc3ccccc3o2)N1 (stereo not given) -7.24%
CC1=C(C(=O)Nc2noc3ccccc23)C2(CCCC2)N=C(Nc2nc3ccccc3o2)N1 -1.57%

Potency, active:
O=C1CCCC2=C1C(c1[nH]ncc1Br)N=C(Nc1nc3ccccc3o1)N2 (stereo not given) 15.3 µM
O=C1CCCC2=C1C(c1ccccc1Cl)N=C(Nc1nc3ccccc3o1)N2 (stereo not given) 13.7 µM
O=C1CCCC2=C1C(c1[nH]ncc1Cl)N=C(Nc1nc3ccccc3o1)N2 (stereo not given) 5.44 µM and 6.85 µM
O=C1CCCC2=C1C(c1ccncc1Cl)N=C(Nc1nc3ccccc3o1)N2 (stereo not given) 10.9 µM
CC1=C(C(=O)Nc2ccon2)C(c2ccccc2Br)N=C(Nc2nc3ccccc3o2)N1 (stereo not given) 7.69 µM
O=C1CCCC2=C1C(c1ccccc1I)N=C(Nc1nc3ccccc3o1)N2 (stereo not given) 3.06 µM
CC1=C(C(=O)Nc2nncs2)C(c2[nH]ncc2Cl)N=C(Nc2nc3ccccc3o2)N1 (stereo not given) 7.69 µM
O=C1CCCC2=C1C(c1ccccc1Br)N=C(Nc1nc3ccccc3o1)N2 (stereo not given) 4.32 µM
CC1=C(C(=O)Nc2ccon2)C2(CCCC2)N=C(Nc2nc3ccccc3o2)N1 7.69 µM
